Data reported in PubChem BioAssay AID602252 (Broad Institute, 2012).
The campaign covered roughly 300,000 compounds. About 2,700 (0.9%) were called active. What follows is part of a selection rich in actives, with near analogues and random picks from the rest. Values without a mark were called inactive.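 Rule for the calls: active = mean inhibition of at least 30% with at least half of replicates also reaching 30%; inconclusive = no clear call, values can overlap the other calls; inactive = the rest.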

target: Golgi-associated PDZ and coiled-coil motif-containing protein (Homo sapiens) (UniProt Q9HD26); assay: blockade of CAL PDZ-reporter peptide interaction – biochemical, fluorescence polarization, untagged CAL PDZ, HTS, primary screen (AID 602252); conditions: purified CAL PDZ, TMR-peptide fluorescence polarization, 1 h; at 24.9 µM; active compounds read high;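 note: 0% = DMSO neutral control and 100% = excess unlabeled competitor peptide PRC23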

SMILES	inhibition
COc1cc(OC)cc(C(=O)NCC(=O)N2CCCCCCC2)c1	59.5% (active)
CN(CCc1ccccc1)C(=O)c1cccc(NC(=O)Cc2cccc(NC(=O)C3CCCN(C(=O)C4CCC4)C3)c2)c1 (stereo not given)	-1.08%
Cc1cccc(CC2(O)C(=O)Nc3ccccc32)n1 (stereo not given)	3.12%
C=CCCC(=O)N1C[C@H]2CON(C)[C@H]2C[C@H]1c1cccc(Nc2ccccc2)c1	1.45%
O=c1ccnc(Nc2ccc(Cl)cc2)[nH]1	-6.21%
O=C(N[C@H]1C/C=C\C(c2cccc(F)c2)N(Cc2ccccc2)C(=O)C1)OCC1c2ccccc2-c2ccccc21 (stereo not given in full)	-1.43%
COc1ccc(C(CNC(=O)c2cccnc2SC)N2CCOCC2)cc1 (stereo not given)	-3.62%
CCN(CC)CCCNC(=O)c1ccc2c(=O)n(Cc3ccc4c(c3)OCO4)c(=S)[nH]c2c1	-3.92%
CN(C)S(=O)(=O)c1cccc(NC(=O)COc2ccc3ccccc3c2)c1	-3.42%
O=C(Nc1nnc(CCc2ccccc2)s1)C1CCCO1 (stereo not given)	32% (active)
COc1ccc(C(CNC(=O)c2cccc(S(=O)(=O)Nc3ccc(Br)cc3)c2)N(C)C)cc1 (stereo not given)	-3.75%
COc1ccc(Cc2nnc(NC(=O)c3ccc(OC)cc3OC)s2)cc1	-2.81%
CCCCNC(=O)C(C)N(CCN(C)C)C(=O)CCCCCN1C(=O)NC(c2ccc(Cl)cc2)C(C(=O)OCc2ccccc2)=C1C (stereo not given)	-7.11%
CC(C)(C)NS(=O)(=O)NC(=O)C1=C(N2CCCC2)COC1=O	-3.4%
CC1(C)CC(N2CCN(C(c3ccccc3)c3ccccc3)CC2)=CC(=[N+]2CCCCC2)C1	46.7% (active)
CC[C@@H]1CCCCc2ccccc2[C@@H](C(=O)C[C@H](O)CC(C)=O)OC1=O	1.2%
Cc1onc(-c2c(F)cccc2Cl)c1C(=O)OCC(=O)N1C(C)CCCC1C (stereo not given)	-2.47%
CN(C(=O)CSc1nnc(Nc2ccccc2)s1)C1CCS(=O)(=O)C1 (stereo not given)	-5.88%
Cc1cc(S(=O)(=O)NCc2ccccn2)c(Cl)cc1Cl	-2.31%
COc1ccc(S(=O)(=O)N2CCOCC2)cc1NC(=O)c1ccc(OCC(C)C)c(OC)c1	-4%
Cc1ccc(S(=O)(=O)N2CCN(C(=O)COC(=O)/C=C/c3cccc(Cl)c3)CC2)c(C)c1	-0.868%
COc1ccc(Nc2ncnc3ccc(Br)cc23)c(OC)c1	-10.3%
CCOC(=O)c1sc(NC(=O)c2cc(S(=O)(=O)N3CCOCC3)ccc2C)nc1C	-2.78%

SMILES	inhibition
CN(Cc1nc2ccc(F)cc2[nH]1)Cc1nc(CC2CC2)no1	-5.2%
COc1ccc2oc(N)nc2c1	-0.189%
CCCCn1c(=S)[nH]c2cc(S(=O)(=O)N3CCCCC3)ccc21	1.64% (active)
CC(=O)c1cccc(-c2ccc(CN3C(CC(C)C)C(=O)N(Cc4cn(CC5CCCCC5)nn4)CCS3(=O)=O)cc2)c1 (stereo not given)	-1.77%
OC(c1nc2ccc(F)cc2[nH]1)C(O)c1nc2ccc(F)cc2[nH]1 (stereo not given)	37% (active)
COc1ccc(CCC(=O)Nc2ccc(Cl)c(S(=O)(=O)N3CCOCC3)c2)cc1OC	-22.4%
CCOCc1nnc(NC(=O)CCS(=O)(=O)Cc2ccccc2)s1	-2.55%
CCN(CC)C(=O)[C@H]1C[C@H](CC(=O)NCC23CC4CC(CC(C4)C2)C3)C(=O)N2CCc3c([nH]c4cc(CCC(=O)N(C)C)ccc34)[C@]12C	-1.84%
CC(C)(C)NC(=O)Cn1cnc2cc([N+](=O)[O-])ccc2c1=O	-5.79%
COc1ccc2[nH]c3c(c2c1)CCN1C(=O)C(CC(=O)NCc2cccc(C(F)(F)F)c2)C[C@H](C(=O)N2CCOCC2)[C@@]31C (stereo not given in full)	-2.83%
CCOC(=O)C(=O)Nc1nc(-c2ccccc2)c(CC)s1	65.4% (active)
O=C(CNC(=O)c1cc(S(=O)(=O)N2CCOCC2)ccc1N1CCCC1)Nc1ccc(F)c(F)c1	-2.42%
COc1ccc(-c2c(-c3cc(OC)cc(OC)c3)n(C)c3ccc(-c4ccn[nH]4)cc23)cc1	-3.15%
NS(=O)(=O)c1ccc(CNC(=O)c2cccc(S(=O)(=O)N3CCc4ccccc43)c2)cc1	-0.134%
CCOC(=O)N(Cc1ccccc1)C1CC1	-3.68%
COc1ccc(N=Cc2c(O)[nH]c3ccccc23)cc1OC	0.564%
COc1cccc(CC(=O)Nc2nc(-c3ccc(OC)c(OC)c3)cs2)c1	-0.162%
COc1ccc(C(=O)OCc2cc(=O)n3ccsc3n2)cc1F	-3.31%
CN1C(c2ccc(F)cc2)=CS/C1=C(/C#N)c1nnc2n1-c1ccccc1SC2	7.66%
CCOC(=O)c1sc2nc(CSCC(=O)OCc3ccc(C(=O)OC)o3)[nH]c(=O)c2c1C	-1.2%
CN(CCc1ccccc1)C(=O)c1cccc(NC(=O)Cc2cccc(NC(=O)C3CCCN(C(=O)CCc4ccccc4)C3)c2)c1 (stereo not given)	-1.89%
COc1cccc2oc(CCc3ccccc3)cc(=O)c12	-0.506%
CC(C)(C)Nc1c(N)c(=O)oc2ccccc12	3.5%

SMILES	inhibition
CCO[C@@H]1OC(C(=O)N2CCOCC2)=C[C@H](C)[C@H]1CCCO	-0.99%
COc1cccc(CN(C)CC(=O)Nc2ccccc2C(=O)Nc2ccccc2)c1	-7.24%
O=C(NCc1cccs1)C1CCN(S(=O)(=O)c2ccc3c(c2)OCCO3)CC1	-6.83%
Cc1cnc(NC(=O)c2ccc(Cl)nc2)s1	5.61%
COc1cccc(NC(=O)c2ccccc2N(Cc2ccccc2)S(C)(=O)=O)c1	44.6% (active)
CCOc1ccc(N/C(N)=N/c2nc(C)c(C)c(=O)[nH]2)cc1	42% (active)
O=C(N/N=C/c1ccc(OCc2ccccc2)cc1)c1ccc(O)cc1	83.5% (active)
CC(OC(=O)CCCOc1ccccc1)C(=O)Nc1ccc(Cl)cn1 (stereo not given)	-3.1%
COc1cccc(C=CC(=O)C=CC=Cc2ccccc2)c1	0.692%
CCN(CC)S(=O)(=O)c1ccc(N2CCOCC2)c(C(=O)O)c1	-7.23%
O=C(O)c1ccc(/C=C2\SC(=S)N(NC(=O)c3ccc(Br)cc3)C2=O)cc1	15.4%
CN(c1ccc(C(=O)N2CCc3ccccc3C2)cc1)S(C)(=O)=O	3.47%
O=C(N/N=C/c1ccc(OC(=O)c2ccccc2Cl)cc1)c1ccc(O)cc1	-4.63%
CCOc1ccc(C(=O)Nc2ccc(S(=O)(=O)Nc3cc(C)on3)cc2)cc1	-5.22%
CCC(CO)Oc1cc(NC(=O)c2cccc3ccccc23)c2ncn(C(C)C)c2c1 (stereo not given)	-1.65%
CN(C(=O)c1cccc(NC(=O)Cc2ccc([N+](=O)[O-])cc2)c1)C1CCC1	-2.37%
Cc1ccc(S(=O)(=O)NCCC(=O)Nc2ccc(C)c(Cl)c2)cc1C	-1.6%
Cn1c(=O)c(C(=O)Nc2ncccn2)c(O)c2ccccc21	35% (active)
COc1cc(OC)c(C(=O)NCc2ccc3c(c2)OCO3)cc1OC	81% (active)
c1ccc(C(=NNc2nc3ccccc3s2)c2ccccn2)cc1	10.3%
O=C(NCc1ccccc1Cl)C1CCN(S(=O)(=O)c2cccc3nonc23)CC1	-3.79%
Cc1nc(N)[nH]c(=O)c1Oc1cccc(C(F)(F)F)c1	71.1% (active)
CCC(=O)N1CCc2cc(Br)c(S(=O)(=O)NCCN3CCCCC3CC)cc21 (stereo not given)	-29.4%

SMILES	inhibition
COc1ccccc1C(=O)NCCC(=O)NCC(c1ccco1)N1CCCCC1 (stereo not given)	2.93%
COc1ccc(-c2nc3cc(C)ccn3c2NC2CCCCC2)cc1SC1CCCCC1	-0.092%
O=C(CSc1nnc(CNC(=O)c2ccc(F)cc2)o1)Nc1ccc2c(c1)OCO2	74.1% (active)
C/C=C/c1ccc(OCC(=O)NNC(=O)CN(C)S(=O)(=O)c2ccc(C)cc2)c(OC)c1	-0.216%
COc1cc(/C=C/c2ccc(/C=C/c3cc(OC)c(OC)c(OC)c3)cc2)cc(OC)c1OC	-6.47%
C/C(=N/NC(=O)c1cc(Cl)ccc1O)C12CC3CC(CC(C3)C1)C2	0.948%
Oc1ccc(-c2[nH]ncc2-c2nc3ccccc3s2)c(O)c1	-4.79%
O=C(NCCCc1ccccc1)C1CCC(=O)N(CCc2ccc(Cl)cc2)C1 (stereo not given)	-3.25%
CC(=NNC(=S)N1CCCCCC1)c1ccccn1	-1.44%
Cc1ccc(OCCNC(=O)c2cccc(S(=O)(=O)N3CCN(Cc4ccccc4)CC3)c2)cc1	-4.14%
CCNC(=S)Nc1cccc(Cl)c1C	-2.42%
C=CCOc1ccc(/C=C2/C(=O)ON=C2C)cc1OCC	-3%
CC(C)CNS(=O)(=O)c1ccc(CCC(=O)NCc2ccc(Cl)cc2)cc1	0.426%
O=[N+]([O-])c1ccc(C=NN=Cc2ccc([N+](=O)[O-])cc2)cc1	76.3% (active)
CC(=O)Nc1ccc(S(=O)(=O)Nc2ccc(N3CCCCC3)cc2)cc1	-0.222%
CN(c1ccc(OCC(=O)NC2=NCCS2)cc1)S(=O)(=O)c1ccc(F)cc1	81.4% (active)
Cc1cc(C(F)(F)F)n2ncc(-c3ccccc3)c2n1	50.2% (active)
O=C(c1ccc(N2CCOCC2)c([N+](=O)[O-])c1)N1CCN(c2ccccc2F)CC1	-2.67%
Cc1cccc(NC(=O)c2cccc(S(=O)(=O)N3CCCC3)c2)n1	-2.35%
CCN(CC)S(=O)(=O)c1cccc(NC(=O)c2ccc(S(=O)(=O)N3CCCC3)cc2)c1	-1.26%
C=CCNC(=S)N/N=C/c1ccc(OCc2ccccc2)cc1	51.2% (active)
